# Experimental data taken from PubChem BioAssay AID1645838 (ICCB-Longwood Screening Facility, Harvard Medical School, 2021).
# “And” between values parts separate entries of the source, which are not always exact repeats. Equal entries are not always repeated. The whole screen tested about 2,000 compounds, of which about 100 (5%) were called active. This is one part of a sample in which actives are shown more often than they occur. No stated cut-off is given here; in the data, active means z-score above about 2; inactive means the rest. Some compounds were tested as several samples or in several runs, with calls that do not always agree.
# Test: supercomplex reporter luminescence per Hoechst cell count – Hoechst nuclei count (AID 1645838);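 further: control cybrid cells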;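 on z-score: higher means more mitochondrial supercomplex formation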
# Conditions: Cells, luminescence/Hoechst cell count ratio; for z-score: stronger effect = higher value; for cell count: measured here: cell number, Hoechst nuclei count
# [1] = library stock concentration (final well concentration not given) 80 uM
# [2] = library stock concentration (final well concentration not given) 400 uM
# [3] = library stock concentration (final well concentration not given) 2 mM
# [4] = library stock concentration (final well concentration not given) 10 mM
# [5] = library stock concentration (final well concentration not given) 46 uM
# [6] = library stock concentration (final well concentration not given) 278 uM
# [7] = library stock concentration (final well concentration not given) 1.67 mM
smiles,measurement,setting,value
COc1cc(C2c3cc4c(cc3C(O)[C@H]3COC(=O)[C@@H]23)OCO4)cc(OC)c1OC (some centres not stated),outcome,library stock 2 mM,inactive; censored for cell count
same,outcome,library stock 10 mM,inactive; censored for cell count
same,z-score,[1],-0.602 (inactive)
same,z-score,[2],-0.324 (inactive)
same,cell count,[1],5600
same,cell count,[2],3990
O=C(O)CCC/C=C\C[C@@H]1[C@@H](/C=C/C(=O)CCc2ccccc2)[C@H](O)C[C@@H]1O,z-score,,0.328 (inactive)
same,cell count,,4980
CCCCC[C@H](O)/C=C/[C@H]1C=CC(=O)[C@@H]1C/C=C\CCCC(=O)O,z-score,,0.972 (inactive)
same,cell count,,5050
Oc1ccc(C=NN(Cc2ccccc2)Cc2ccccc2)cc1,z-score,[1],0.58 (inactive)
same,z-score,[2],0.621 (inactive)
same,z-score,[3],0.515 (inactive)
same,z-score,[4],1.23 (inactive)
same,cell count,[1],4430
same,cell count,[2],4410
same,cell count,[3],3940
same,cell count,[4],3600
CC1(C)OC2CO[C@@]3(COS(N)(=O)=O)OC(C)(C)OC3C2O1 (some centres not stated),z-score,[1],0.166 (inactive)
same,z-score,[2],0.0797 (inactive)
same,z-score,[3],0.165 (inactive)
same,z-score,[4],-0.169 (inactive)
same,cell count,[1],6240
same,cell count,[2],6200
same,cell count,[3],5750
same,cell count,[4],5940
CCCCCCCCCCCCCCCCC(=O)NCCO,z-score,,0.812 (inactive)
same,cell count,,5880
CC(N)c1ccc(C(=O)Nc2ccnc3[nH]ccc23)cc1 (configuration not stated),z-score,[1],0.0935 (inactive)
same,z-score,[2],-0.0384 (inactive)
same,z-score,[3],-0.229 (inactive)
same,z-score,[4],0.129 (inactive)
same,cell count,[1],5400
same,cell count,[2],5420
same,cell count,[3],5670
same,cell count,[4],3470
O=C(Cc1cccc(OC(F)(F)F)c1)Nc1ccc(CCCCc2nnc(NC(=O)Cc3ccccn3)s2)nn1,z-score,[5],1.3 (inactive)
same,z-score,[6],3.8 (active)
same,z-score,[7],4.04 (active)
same,z-score,[4],4.54 (active)
same,cell count,[5],5940
same,cell count,[6],4200
same,cell count,[7],4190
same,cell count,[4],3940
NC(=O)c1cnc(NC2CCCCC2N)nc1Nc1cccc(-n2nccn2)c1 (configuration not stated),z-score,[1],-0.155 (inactive)
same,z-score,[2],-0.103 (inactive)
same,z-score,[3],0.129 (inactive)
same,z-score,[4],0.743 (inactive)
same,cell count,[1],5260
same,cell count,[2],4840
same,cell count,[3],5390
same,cell count,[4],3000
CCCC[C@H](C)C[C@H](O)/C=C/[C@H]1[C@H](O)CC(=O)[C@@H]1CCCCC(CC(=O)O)OC (some centres not stated),z-score,,-0.235 (inactive)
same,cell count,,5180
CC(C)OC(=O)N1CCC(Oc2ncnc3c2cnn3-c2ccc(S(C)(=O)=O)cc2F)CC1,z-score,[5],-0.707 (inactive)
same,z-score,[6],-0.537 (inactive)
same,z-score,[7],-0.462 (inactive)
same,z-score,[4],-0.531 (inactive)
same,cell count,[5],7670
same,cell count,[6],7400
same,cell count,[7],7330
same,cell count,[4],7200
CCCCC/C=C\C/C=C\CCCCCCCC(=O)O[C@H](COC(=O)CCCCCCCCCCCCCCC)COP(=O)(O)OCCN,z-score,,-0.42 (inactive)
same,cell count,,5090
CC(C)(C)OC(=O)Nc1ccc(-c2cc(C(=O)NCCCCCCC(=O)NO)no2)cc1,z-score,,4.81 (active)
same,cell count,,3910
CC(C)(C)CC1NC(C(=O)NC2CCC(O)CC2)C(c2cccc(Cl)c2F)[C@]12C(=O)Nc1cc(Cl)ccc12 (some centres not stated),z-score,[5],-0.637 (inactive)
same,z-score,[6],-0.742 (inactive)
same,z-score,[7],-0.98 (inactive)
same,z-score,[4],-1.86 (inactive)
same,cell count,[5],7790
same,cell count,[6],7430
same,cell count,[7],8360
same,cell count,[4],7510
CC(C)(C)C(O)C=Cc1ccc2c(c1)OCO2 (configuration not stated),z-score,[1],0.0878 (inactive)
same,z-score,[2],0.509 (inactive)
same,z-score,[3],0.124 (inactive)
same,z-score,[4],0.138 (inactive)
same,cell count,[1],5100
same,cell count,[2],4800
same,cell count,[3],5050
same,cell count,[4],5260
CN1CCN(CCOc2cc(OC3CCOCC3)c3c(Nc4c(Cl)ccc5c4OCO5)ncnc3c2)CC1,outcome,library stock 10 mM,inactive; censored for cell count
same,z-score,[1],0.0594 (inactive) and -0.195 (inactive)
same,z-score,[2],0.376 (inactive) and 0.19 (inactive)
same,z-score,[3],1.62 (inactive) and 2.74 (active)
same,cell count,[1],4300 and 6110
same,cell count,[2],4050 and 5610
same,cell count,[3],3190 and 3140
O=C1C(c2ccccc2)N(c2ccc(Br)cc2)C(=O)N1c1ccc(Br)cc1 (configuration not stated),z-score,,-0.397 (inactive)
same,cell count,,4960
CC#CCC(C)C(O)C=CC1C(O)C[C@@H]2CC(=CCCCC(=O)O)C[C@@H]12 (some centres not stated),z-score,[1],-0.0626 (inactive)
same,z-score,[2],-0.295 (inactive)
same,z-score,[3],0.193 (inactive)
same,z-score,[4],0.43 (inactive)
same,cell count,[1],5530
same,cell count,[2],5750
same,cell count,[3],5230
same,cell count,[4],4650
Nc1ncnc2c1c(-c1ccc(Oc3ccccc3)cc1)cn2C1CCCC1,z-score,[1],0.00446 (inactive)
same,z-score,[2],0.328 (inactive)
same,z-score,[3],0.396 (inactive)
same,z-score,[4],0.246 (inactive)
same,cell count,[1],4810
same,cell count,[2],4230
same,cell count,[3],4080
same,cell count,[4],3660
Cn1cc(-c2ccc3c(c2)CCN3C(=O)Cc2cccc(C(F)(F)F)c2)c2c(N)ncnc21,z-score,[5],-0.404 (inactive)
same,z-score,[6],-0.312 (inactive)
same,z-score,[7],-0.398 (inactive)
same,z-score,[4],0.717 (inactive)
same,cell count,[5],6450
same,cell count,[6],6260
same,cell count,[7],6230
same,cell count,[4],4040
COc1cccc(-c2cn(-c3ccc(CCN4CCC(O)CC4)cc3)c3ncnc(N)c23)c1,z-score,[5],-0.0662 (inactive)
same,z-score,[6],-0.203 (inactive)
same,z-score,[7],0.503 (inactive)
same,z-score,[4],6.01 (active)
same,cell count,[5],6890
same,cell count,[6],6710
same,cell count,[7],6410
same,cell count,[4],2860
CCCCCC(O)CCC1C(O)C[C@H]2Cc3c(cccc3OCC(=O)O)C[C@@H]12 (some centres not stated),z-score,[1],-0.232 (inactive)
same,z-score,[2],-0.452 (inactive)
same,z-score,[3],-0.204 (inactive)
same,z-score,[4],-0.825 (inactive)
same,cell count,[1],6220
same,cell count,[2],5860
same,cell count,[3],5910
same,cell count,[4],6040
CCCCC/C=C\C/C=C\CCCCCCCC(=O)OCC(COC(=O)CCCCCCCCCCCCCCC)OC(=O)CCCCCCC/C=C\CCCCCCCC (configuration not stated),z-score,,0.273 (inactive)
same,cell count,,5490
O=C(Nc1nnc(-c2ccco2)o1)c1cc(-c2ccccc2)nc2ccccc12,z-score,[5],0.451 (inactive)
same,z-score,[6],0.815 (inactive)
same,z-score,[7],0.151 (inactive)
same,z-score,[4],2.24 (active)
same,cell count,[5],6600
same,cell count,[6],6010
same,cell count,[7],6640
same,cell count,[4],4920
CCCC(=O)Nc1nc(-c2ccccc2)cc(-c2ccccc2)n1,z-score,[1],-0.0977 (inactive)
same,z-score,[2],0.0694 (inactive)
same,z-score,[3],-0.49 (inactive)
same,z-score,[4],-0.335 (inactive)
same,cell count,[1],5390
same,cell count,[2],5300
same,cell count,[3],4980
same,cell count,[4],5140
COC(=O)C(NC(=O)c1cc(-c2ccccc2)nc2ccccc12)c1ccccc1 (configuration not stated),z-score,[5],-0.299 (inactive)
same,z-score,[6],-0.209 (inactive)
same,z-score,[7],-0.176 (inactive)
same,z-score,[4],-0.0618 (inactive)
same,cell count,[5],6610
same,cell count,[6],6570
same,cell count,[7],6890
same,cell count,[4],6540
CCCC/C=C/C=C/C=C\CCCCCCCC(=O)OC,z-score,,0.121 (inactive)
same,cell count,,4950
O=C(O)CCC/C=C\C[C@@H]1C(=O)C[C@@H](O)[C@@H]1/C=C/[C@@H](O)CCc1ccccc1,z-score,,0.113 (inactive)
same,cell count,,5100
O=C1C(Cc2ccc(O)cc2)N2C(=O)CCN(C(=O)NCc3ccccc3)C2CN1Cc1cccc2ccccc12 (configuration not stated),z-score,[5],-0.329 (inactive)
same,z-score,[6],-0.452 (inactive)
same,z-score,[7],-1.5 (inactive)
same,z-score,[4],-0.675 (inactive)
same,cell count,[5],7210
same,cell count,[6],7220
same,cell count,[7],7090
same,cell count,[4],4220
CN(C)CCC1(c2ccc(Cl)cc2)Cc2ccccc2C(=O)O1 (configuration not stated),z-score,[5],-0.548 (inactive)
same,z-score,[6],-0.51 (inactive)
same,z-score,[7],-0.496 (inactive)
same,z-score,[4],0.011 (inactive)
same,cell count,[5],6980
same,cell count,[6],6360
same,cell count,[7],6480
same,cell count,[4],6170
C=C(C)[C@@H]1CCC(C)=C[C@H]1c1c(O)cc(C)cc1O,z-score,,-0.799 (inactive)
same,cell count,,5690
Nc1nc2c([nH]c(=O)n2[C@@H]2O[C@H](CO)[C@@H](O)[C@H]2O)c(=O)[nH]1,z-score,,-0.949 (inactive)
same,cell count,,5870
COc1cc(NC(=O)c2ccc(-c3ccc(Cl)cc3)o2)cc(OC)c1,z-score,[5],-0.316 (inactive)
same,z-score,[6],0.0249 (inactive)
same,z-score,[7],-0.417 (inactive)
same,z-score,[4],-1 (inactive)
same,cell count,[5],6650
same,cell count,[6],6230
same,cell count,[7],6670
same,cell count,[4],6710
NC(=O)c1cccc(-c2cccc(OC(=O)NC3CCCCC3)c2)c1,z-score,,-0.595 (inactive)
same,cell count,,5600
COc1cccc(-c2ccc(NC(=O)C3=C(C(=O)O)CCC3)c(F)c2)c1,z-score,[5],0.0997 (inactive)
same,z-score,[6],0.11 (inactive)
same,z-score,[7],-0.285 (inactive)
same,z-score,[4],7.02 (active)
same,cell count,[5],6810
same,cell count,[6],6860
same,cell count,[7],6660
same,cell count,[4],3760
C[C@@H](O)CCC[C@H](O)/C=C/C1=C(C/C=C\CCCC(=O)O)C(=O)CC1,z-score,,-0.229 (inactive)
same,cell count,,5100
c1ccc(Cc2ccncc2)cc1,z-score,[1],-0.46 (inactive)
same,z-score,[2],-0.111 (inactive)
same,z-score,[3],-0.201 (inactive)
same,z-score,[4],-0.169 (inactive)
same,cell count,[1],5970
same,cell count,[2],5030
same,cell count,[3],5260
same,cell count,[4],5220
CC/C=C\C/C=C\C/C=C\CCCCCCCC(=O)O,z-score,,-0.381 (inactive)
same,cell count,,5900
CCCCCCCCCCCC(=O)CC(=O)N[C@H]1CCOC1=O,z-score,,-0.866 (inactive)
same,cell count,,5800
CCCCC[C@H](O)/C=C/[C@H]1CC[C@@H](O)[C@@H]1CCCCCCC(=O)O,z-score,,0.234 (inactive)
same,cell count,,5240
CC1COCCN1c1cc(C2(S(C)(=O)=O)CC2)nc(-c2cccc3[nH]ccc23)n1 (configuration not stated),outcome,library stock 10 mM,inactive; censored for cell count
same,z-score,[1],-0.307 (inactive)
same,z-score,[2],-0.152 (inactive)
same,z-score,[3],2.1 (active)
same,cell count,[1],5900
same,cell count,[2],5550
same,cell count,[3],2180
CCCCC[C@H](O)/C=C/[C@H]1[C@H](O)CC(=O)[C@@H]1CC(=O)CCCCC(=O)O,z-score,,0.036 (inactive)
same,cell count,,5230
CN(C)C1CCc2[nH]c3ccc(NC(=O)c4ccc(F)cc4)cc3c2C1 (configuration not stated),z-score,[5],-0.478 (inactive)
same,z-score,[6],-0.381 (inactive)
same,z-score,[7],-0.318 (inactive)
same,z-score,[4],-0.368 (inactive)
same,cell count,[5],6480
same,cell count,[6],6070
same,cell count,[7],6670
same,cell count,[4],6110
CCCCC[C@H](O)/C=C/[C@H]1C2COC(C2)[C@@H]1C/C=C/CCCC(=O)O (some centres not stated),z-score,,-0.6 (inactive)
same,cell count,,5320
Cc1cc(Nc2cc(N3CCN(C)CC3)nc(Sc3ccc(NC(=O)C4CC4)cc3)n2)n[nH]1,outcome,library stock 80 µM,inactive; censored for cell count
same,outcome,library stock 400 µM,inactive; censored for cell count
same,outcome,library stock 2 mM,inactive; censored for cell count
same,outcome,library stock 10 mM,inactive; censored for cell count
same,z-score,[1],5.13 (active)
same,cell count,[1],1630
CCCCC(C)(C)[C@H](O)/C=C/[C@H]1C=CC(=O)[C@@H]1CCCCCCC(=O)O,z-score,,0.218 (inactive)
same,cell count,,4930
